# gsp ag: gsp mutant agonism; gsp mutant cells, cAMP HTRF, 30 min; Potency, µM (highest dose often 76.9 µM), for inactives: at the highest dose activation (cAMP increase), usual class: activators; 0.13% of 340,000 active; active means well fitted activation curve with a large enough effect; inconclusive means small, poorly fitted or top-dose-only effect, or another doubt; inactive means no such curve, though single readings can be large or run the other way; cell line not stated here;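 further: phosphodiesterase inhibitor Ro 20-1724 added with compounds to block cAMP breakdown; potency means the concentration at half of the fitted maximal effect; nearly all actives have a fitted effect of over 60% in size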
#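 Cells in DMEM/10% FBS with G418 were pretreated with compounds in DMSO plus […] (300 uM stock) for 30 min at 37C. cAMP was measured by HTRF (cAMP-d2 plus anti-cAMP antibody-K) after 30 min at room temperature.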
# BRCA1 expr up: activators of BRCA1 expression | MCF7-BRCA1-FFLuc reporter, luminescence, 48 h; response scale: scaled: vehicle 0%, 10 µM genistein 100% | Potency, µM (doses to about 46.1 µM), for the others: top-dose activation, hits mostly activators | 1.1% of 380,000 active | AID 624202; further: potency means the concentration at half of the fitted maximal effect; nearly all actives have a fitted effect of over 80% in size
#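 Reporter cells (MCF7, BRCA1 promoter-firefly luciferase) received library compounds across a concentration series for 48 h. End-point luminescence was measured and concentration-effect curves derived after normalization.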
# IDH1 R132H inh: blocks human mutant IDH1 R132H enzyme; O75874; IDH1-R132H enzyme, NADPH consumption, diaphorase/resazurin fluorescence; Potency, µM (titrated, usually from 76.6 µM), inactives show at the highest dose activity change, negative = inhibition, most hits filed as inhibitors; 0.093% of 390,000 active; further: potency means the concentration at half of the fitted maximal effect; on the % scale 0 is the no-effect control and ±100 the full control effect; nearly all actives have a fitted effect of over 65% in size
# Target sequence (O75874 whole entry R132H, stated change not applied): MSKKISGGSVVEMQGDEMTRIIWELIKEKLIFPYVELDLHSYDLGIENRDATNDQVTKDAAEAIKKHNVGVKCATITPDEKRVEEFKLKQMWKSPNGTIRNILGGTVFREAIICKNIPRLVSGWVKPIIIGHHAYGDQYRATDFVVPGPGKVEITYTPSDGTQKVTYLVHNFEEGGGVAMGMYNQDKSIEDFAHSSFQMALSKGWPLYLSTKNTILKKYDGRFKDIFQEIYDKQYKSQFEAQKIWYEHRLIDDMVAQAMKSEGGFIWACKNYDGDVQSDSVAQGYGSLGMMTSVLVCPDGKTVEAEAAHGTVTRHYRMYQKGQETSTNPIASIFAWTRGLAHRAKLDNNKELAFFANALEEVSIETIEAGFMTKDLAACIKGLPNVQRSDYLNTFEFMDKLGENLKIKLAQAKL
#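 IDH1-R132H (0.5 ug/mL) preincubated 30 min with compound, then NADPH (0.016 mM) and alpha-KG (2 mM) added; 80 min at RT, pH 7.5. Remaining NADPH coupled via diaphorase/resazurin to fluorescence (540/590 nm); concentration-response curves normalized to no-enzyme control.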
# gsp antag: antagonizes gsp, the McCune-Albright syndrome mutation | 0.4% of 340,000 active | gsp-mutant cells, cAMP HTRF, 30 min | Potency, µM (titrated, usually from 76.9 µM), for the others: at the top dose activity change, negative = inhibition, most hits filed as inhibitors | AID 624288; calls by dose curve; cell line not stated here;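 further: intracellular cAMP measured with PDE inhibitor Ro 20-1724 present during compound exposure; potency means the concentration at half of the fitted maximal effect; on the % scale 0 is the no-effect control and ±100 the full control effect; nearly all actives have a fitted effect of over 65% in size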
#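 Measurement of cellular cAMP by homogeneous time-resolved fluorescence following a 30 min compound exposure at 37C. The PDE inhibitor […] was present throughout; the assay buffer was DPBS with 0.05% BSA and 0.005% Tween 20.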
# IL-2 act: activators of IL-2; IL-2 activation reporter assay, cell-based qHTS; stimulated with anti-CD3/CD4/CD28 beads; in transgenic mouse T cells; activation, % (series mostly up to about 46 µM); 0.065% of 360,000 active; AID 652025; in the data active means activation above about 50%; inconclusive means mostly about 30% to 49%; further: 0% is about no effect
#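 Readout: EGFP and DsRed signals by fluorescent plate cytometry. Unstimulated transgenic mouse T cells received compound 60 min before antibody-bead stimulation, then incubated 18 h at 37 degrees C.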
# The depositor's hits bear a star; ? = inconclusive; . = no result shown; [ ] = remark or other dose. Shown are actives, neighbours in structure and some others; about 1.5% of the full set was active somewhere. Unless noted, the call rests on the fitted dose curve; in most records, active means well fitted curve in the direction sought with a large enough effect; inconclusive means small, poorly fitted or top-dose-only effect, or another doubt; inactive means no such curve, though single readings can be large; an effect the other way counts as inactive or inconclusive.
SMILES,gsp ag,BRCA1 expr up,IDH1 R132H inh,gsp antag,IL-2 act
CC(C)CN(C(=O)CN1C(=O)NC(c2ccccc2)(c2ccccc2)C1=O)C1CCS(=O)(=O)C1 (configuration not stated),-34%,5%,1%,-4%,2
CS(=O)(=O)c1ccc(C(=O)OCC(=O)N2CCCC2)cc1[N+](=O)[O-],.,-45%,.,.,.
O=c1c2ccccc2nc(/C=C/c2ccccc2)n1CCc1ccccc1,-35%,-14%,3%,1%,-3
NC(=S)n1[nH]c(-c2ccc([N+](=O)[O-])cc2)c(N=Nc2cccc([N+](=O)[O-])c2)c1=O,-39%,-54%,-14%,14µM*,-2
CCCNC(=O)c1noc2c1CCc1ccccc1-2,11%,48%,14%,1%,-4
COc1cc(/C=N/Nc2nncc3ccccc23)cc(OC)c1OC,-2%,7.1µM*,-8%,-4%,-3
CCOCCCNC(=O)C(c1ccc(OC)cc1)N(Cc1cccs1)C(=O)c1ccc(NC(C)=O)cc1 (configuration not stated),.,.,-12%,.,.
COc1ccc(C(C)=O)cc1Cn1c(C)c(C(=O)NCc2cccc(C)c2)sc1=O,.,6%,.,.,3
N#Cc1c(N)[nH]c(=S)c(C#N)c1-c1ccccc1,20µM*,-17%,-2%,20%,-1
CCCCOc1ccc(C2CCC(C(C)=O)C(C)C2)cc1 (configuration not stated),-14%[15.4 µM],10µM*,19%,4%,-5
CC(C)NC(=O)c1[nH]nc2c1CCc1ccccc1-2,28%,2µM*,2%,-5%,-1
Cc1ccccc1CSc1ccc(-c2ccc3c(c2)OCO3)nn1,-26%,8.9µM*,9%,-3%,-3
COc1ccc2cc(CO)c(Cl)nc2c1,17%,25%,-1%,13%,-2
OCCCNc1cc(-c2ccccc2)nc2cc(-c3ccc(F)cc3)nn12,-1%,20%,-2%,35µM*,-4
Cc1ccccc1S(=O)(=O)Cc1ccc(C(=O)NC2CCCCCC2)o1,-59%,0%,-2%,-8%,1
C=CCn1c(C)cc(C(=O)CSc2ccc(NC(C)=O)cc2)c1C,-20%,?,1%,-4%,1
COc1ccccc1NC(=O)c1ccc(NC(=O)C2CC2C)cc1 (configuration not stated),-33%,30%,8%,0%,-3
Cc1cc(/C=C/c2ccnc3ccccc23)ccc1N,.,0%,.,.,.
CCOC(=O)N1CC=C2C(C#N)=C(N)C(C#N)(C#N)[C@H](c3cccs3)C2C1 (some centres not stated),9%,-13%,-9%,16%,1
COc1cc2c(cc1OC)C(C)N(C(=O)c1cc3c(s1)-c1ccccc1OC3)CC2 (configuration not stated),14%,-22%,1%,-24%,-3
COc1ccc(O)c(/C=N/N2CCCCC2)c1,-3%,10µM*,12%,-4%,1
COc1ccc(-n2nc(C(=O)NCC(=O)N3CCCCC3)c3ccccc3c2=O)c(OC)c1,12%,13µM*,-9%,2%,0
CCOC(=O)CNC(=O)c1ccccc1,0%,4%,-8%,3%,-1
COC(=O)c1cc2n(n1)CCN(Cc1ccccc1Cl)C2=O,-1%,-34%,3%,-2%,-2
CC(C)(CNC(=S)NCCc1ccccc1)CNC(=S)NCCc1ccccc1,-3%,-53%,-8%,35µM*,-1
SMILES,gsp ag,BRCA1 expr up,IDH1 R132H inh,gsp antag,IL-2 act
Cc1oc(-c2ccccc2F)nc1CS(=O)(=O)CC(=O)N1CCN(c2ccc(Cl)cc2)CC1,.,-37%,2%,.,.
O=C(c1cccs1)N1N=C(c2ccccc2)CC1c1ccc(O)cc1 (configuration not stated),23%,-15%,-17%,28µM*,-1
CC(=Nc1ccccc1)C1=C(O)C(Cc2cccc(F)c2)NC1=O (configuration not stated),?,7%,-5%,.,-2
COc1ccc(C(=O)Nc2ccc(C(F)(F)F)n(C)c2=O)cc1,-1%,11µM*,6%,-5%,1
COCCNc1oc(-c2ccc(C)cc2)nc1C#N,-3%,?,6%,8%,1
CCN(C(=O)CSc1nc2ccccc2n1CC(=O)N1CCCC(C)C1)c1ccccc1 (configuration not stated),.,.,-14%,.,.
CCN(C(=O)c1cccs1)c1nc(-c2ccc(OC)cc2)cs1,1%,13µM*,-2%,-11%,0
O=C(NNC(=S)Nc1ccccc1Cl)c1ccccc1,?,13µM*,2%,-13%,-2
COCCNC(=O)c1cc(S(=O)(=O)N2CCC3(CC2)OCCO3)ccc1F,12%,-9%,2%,.,0
COC(=O)CCCn1cc(CN2CC(N3CCN(Cc4ccccc4F)CC3)CS2(=O)=O)nn1 (configuration not stated),.,14%,.,.,0
O=C(CCS(=O)(=O)c1ccccc1)N1CCN(c2ccccc2)CC1,22%[15.4 µM],3.2µM*,1%,8%,0
O=C(NOCc1ccccc1)OCc1ccccc1,.,11µM*,1%,10%,-1
O=C1NC(=S)SC1=Cc1ccc(F)cc1,-2%,72%,-1%,-8%,-2
Cc1ccc2c(c1)cc1c(=O)[nH]ncn12,2%,11µM*,3%,-8%,-1
COc1ccccc1OCC(=O)Nc1cccc(-c2nnc(-c3ccco3)o2)c1,15%[15.4 µM],5µM*,6%,?,0
COCCn1c(C)cc(/C=C2/NC(=O)N(c3cccc(Cl)c3)C2=O)c1C,-22%,7.9µM*,4%,-13%,-2
CCN(C)C1CN(Cc2cn(Cc3ccc(C(F)(F)F)cc3)nn2)S(=O)(=O)C1 (configuration not stated),.,14%,.,.,0
CC(OC(=O)c1ccc([N+](=O)[O-])o1)C(=O)Nc1nc(-c2ccc(F)c(F)c2)cs1 (configuration not stated),-4%[15.4 µM],13µM*,6%,-24%,0
Cc1ccc(C(=O)Nc2ccc(Cl)c(-c3nc4ncccc4o3)c2)c(C)c1,.,.,-2%,.,.
O=C(Nc1ccc(Oc2cccnc2)cc1)c1ccccc1F,-35%,4µM*,10%,-16%,0
COCCn1c(C)cc(C(=O)COC(=O)c2cccnc2SC)c1C,-8%,8.9µM*,6%,-3%,0
COc1ccc(OC)c(/C=C/c2ccccc2)c1,.,-44%,.,.,.
CCOc1ccc(/C=N/N(C)c2ccccc2)cc1OC,-35%,4.5µM*,4%,-8%,0
COc1ccccc1-n1c(SCC(=O)O)nc2c(sc(=S)n2-c2ccc(Cl)c(C)c2)c1=O,-2%,-23%,20%,?,1
Cc1occc1-c1nnc(SCC(=O)N(C)c2ccccc2)o1,3%,11%,-2%,8%,-4
SMILES,gsp ag,BRCA1 expr up,IDH1 R132H inh,gsp antag,IL-2 act
Cc1ccc(-c2cc3ncc(C#N)c(N)n3n2)cc1,4%[15.4 µM],8.9µM*,12%,-1%,0
CCc1ccc2oc(-c3cc(NC(=O)COc4ccc(C)cc4)ccc3O)nc2c1,.,-1%,.,.,.
Clc1ccccc1/C=C/C=N/Nc1nc(N2CCOCC2)nc(N2CCOCC2)n1,-7%[15.4 µM],-32%,-6%,13µM*,-4
Cc1ccc(N2Cc3ccccc3C2=S)cc1,5%,4µM*,10%,-6%,1
CC(=O)c1cc(-c2ccccc2)n(CC(=O)NC2CCCCCC2)c1C,.,.,6%,.,.
O=C(N/N=C/c1cccc2ccccc12)c1cccs1,33%,4µM*,6%,15%,-3

# Bioassay records (PubChem)
